SMILES strings stand for the structures. About 83,000 compounds went through this panel and 20% of them were active in at least one assay; those are over-represented in the sample as a whole.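 96-well plates, one dose, 48 hours. Percent growth reported; active if below 10.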 A number with no mark means an inactive call. Calls of active or inactive are those of the source.

Among the test systems are HCT-15 colon; HT29 colon; SNB-19 CNS; U251 CNS; PC-3 prostate; SK-MEL-5 melanoma; UACC-62 melanoma; LOX IMVI melanoma; SK-MEL-28 melanoma; SK-MEL-2 melanoma; EKVX NSCLC; SN12C renal; UO-31 renal; TK-10 renal; ACHN renal; A498 renal; CCRF-CEM leukemia; MOLT-4 leukemia; CAKI-1 renal.
Holding throughout (assay): NCI-60 one-dose screen, 48 h (100 = growth as untreated, 0 = no growth, -100 = all killed)
What all share (conditions): 10 µM unless noted

Turning to `CC(C)(C)n1cc(-c2ccnc(NCCNS(=O)(=O)c3ccc(C(F)(F)F)cc3)c2)c(-c2cccc(O)c2)n1`, the growth in the assay on HCT-15 colon was 11.7%; in the assay on HT29 colon, 12.4%; in the assay on SNB-19 CNS, 70.5%; in the assay on U251 CNS it was 36.8%; in the assay with PC-3 prostate, 25.4%; in the assay with SK-MEL-5 melanoma, 20.9%. The growth in the assay with UACC-62 melanoma was 64.1%; with LOX IMVI melanoma it was 25.8%; with SK-MEL-28 melanoma, 51.3%; with SK-MEL-2 melanoma, 66.5%; in the assay on EKVX NSCLC, 52.2%; with SN12C renal, 52.8%. In addition, the growth in the assay with UO-31 renal was 48.1%; in the assay with TK-10 renal, 98.7%; in the assay with ACHN renal, 57.1%; in the assay with A498 renal, 55.1%; in the assay on CCRF-CEM leukemia, 46.1%; with MOLT-4 leukemia it was 28.9%.
With `COc1ccc(C2CC(c3ccc(OC)cc3OC)=NN2c2ccc(S(N)(=O)=O)cc2)cc1` (stereo unspecified), the growth in the assay with HCT-15 colon was 75%; in the assay on HT29 colon, 71.8%; in the assay with SNB-19 CNS, 85.7%; with U251 CNS it was 79.3%; in the assay on PC-3 prostate, 56%; in the assay with SK-MEL-5 melanoma, 91.6%. Besides, the growth is 77.2% in the assay on UACC-62 melanoma; 101% with LOX IMVI melanoma; 125% in the assay with SK-MEL-28 melanoma; 94.6% in the assay on SK-MEL-2 melanoma; 87.5% in the assay on EKVX NSCLC; 90.8% in the assay with SN12C renal. For the same compound, the growth with UO-31 renal is 86.8%; in the assay with TK-10 renal, 105%; with ACHN renal, 107%; with A498 renal, 102%; in the assay on CCRF-CEM leukemia, 75.5%; in the assay on MOLT-4 leukemia it was 61.8%.
Regarding `COc1cc(-c2nn(-c3cccc(NC(=O)Nc4ccc(Cl)c(Cl)c4)c3)cc2-c2ccncc2)ccc1Cl`, the growth in the assay with HCT-15 colon was 12.7%; with HT29 colon, 1.12% (active); with SNB-19 CNS, 27.2%; in the assay with U251 CNS, -6.02% (active); in the assay on PC-3 prostate it was -17.6% (active); in the assay with SK-MEL-5 melanoma it was -80% (active). Further, the growth was -65.1% (active) in the assay with UACC-62 melanoma; 1.38% (active) in the assay on LOX IMVI melanoma; 4.96% (active) with SK-MEL-28 melanoma; -44.2% (active) in the assay with SK-MEL-2 melanoma; 10.6% in the assay with SN12C renal; 15.9% with UO-31 renal. In addition, the growth in the assay on TK-10 renal was 10.9%; in the assay with ACHN renal, 11.5%; with CAKI-1 renal, 16.8%; with A498 renal, -6.82% (active); in the assay on CCRF-CEM leukemia, -7.9% (active).
Turning to `COc1cc([N+](=O)[O-])c2ncccc2c1O`, the growth in the assay with HCT-15 colon was 4.36% (active); in the assay on HT29 colon, 44.6%; in the assay with SNB-19 CNS, 6.29% (active); in the assay with U251 CNS, 53.3%; with PC-3 prostate, 78.9%; in the assay on SK-MEL-5 melanoma it was -59.4% (active). Also, the growth is 15.8% with UACC-62 melanoma; 66% in the assay on LOX IMVI melanoma; 28.5% with SK-MEL-28 melanoma; 4.77% (active) in the assay with SK-MEL-2 melanoma; 105% in the assay with EKVX NSCLC; 33.7% with SN12C renal. Besides, the growth in the assay with UO-31 renal is 25.6%; with TK-10 renal, 89.2%; with ACHN renal, 88.8%; with CAKI-1 renal, 82.9%; in the assay with CCRF-CEM leukemia, 61.3%; in the assay on MOLT-4 leukemia, 119%.
In the case of `COc1ccc(-c2nc(-c3nc4cc(C)c(C)cc4[nH]3)cc3c2[nH]c2ccccc23)cc1`, the growth in the assay with HCT-15 colon is 3.41% (active); in the assay on HT29 colon, 1.21% (active); in the assay on SNB-19 CNS it was 82.7%; with U251 CNS, 10.5%; in the assay on PC-3 prostate, 40.9%; in the assay on SK-MEL-5 melanoma it was 45.7%. The growth is -0.969% (active) in the assay on UACC-62 melanoma; -31.6% (active) in the assay with LOX IMVI melanoma; 39.5% in the assay on SK-MEL-28 melanoma; 86.9% in the assay with SK-MEL-2 melanoma; 55.2% with SN12C renal; 56.3% in the assay with UO-31 renal. For the same compound, the growth in the assay on TK-10 renal was 81.4%; with ACHN renal, 39.6%; in the assay with CAKI-1 renal, 66.2%; with A498 renal, 93.6%; with CCRF-CEM leukemia it was -7.91% (active); in the assay on MOLT-4 leukemia, 12.7%.
As for `COc1ccc(OC)c(C2OC(c3ccc4ccccc4c3O)=NN2C(C)=O)c1` (stereo unspecified), the growth with HCT-15 colon was 62%; with HT29 colon, 61.1%; in the assay on SNB-19 CNS, 81.1%; in the assay with U251 CNS, 83.3%; with PC-3 prostate, 59.3%; with SK-MEL-5 melanoma, 58.4%. The growth with UACC-62 melanoma was 69.1%; in the assay on LOX IMVI melanoma, 63.9%; with SK-MEL-28 melanoma, 78.6%; with SK-MEL-2 melanoma, 60.7%; with SN12C renal, 80.6%; in the assay with UO-31 renal, 63.4%. The growth with TK-10 renal was 80.7%; in the assay on ACHN renal, 69.5%; in the assay with CAKI-1 renal, 87.6%; in the assay on A498 renal it was 37.4%; in the assay on CCRF-CEM leukemia, 69.2%.
For `COc1ccc(N=Cc2c(O)ccc3c2oc2cc(Cl)c(O)c(Cl)c23)cc1`, the growth is 86.6% with HCT-15 colon; 105% in the assay with HT29 colon; 104% with SNB-19 CNS; 87.8% in the assay on U251 CNS; 103% with PC-3 prostate; 96.3% in the assay with SK-MEL-5 melanoma. Further, the growth is 84.2% in the assay with UACC-62 melanoma; 64.5% in the assay with LOX IMVI melanoma; 141% with SK-MEL-28 melanoma; -1.58% (active) in the assay on SK-MEL-2 melanoma; 108% in the assay with EKVX NSCLC; 102% in the assay with SN12C renal. Besides, the growth in the assay on UO-31 renal is 103%; in the assay with TK-10 renal, 120%; with ACHN renal it was 96.2%; with A498 renal, 107%; with CCRF-CEM leukemia it was 77.9%; in the assay with MOLT-4 leukemia, 89.1%.
For the compound `N#Cc1c(-c2ccccc2)nc(SCC(=O)N2CCN(c3ccccc3)CC2)[nH]c1=O`, the growth in the assay with HCT-15 colon was 107%; with HT29 colon, 117%; with SNB-19 CNS it was 99.9%; with U251 CNS, 95.7%; in the assay on PC-3 prostate it was 95.6%; with SK-MEL-5 melanoma, 103%. The growth in the assay with UACC-62 melanoma is 106%; with LOX IMVI melanoma it was 97%; with SK-MEL-28 melanoma, 116%; in the assay with SK-MEL-2 melanoma, 113%; with SN12C renal, 110%; in the assay on UO-31 renal, 87.6%. For the same compound, the growth is 145% in the assay on TK-10 renal; 101% with ACHN renal; 97.7% with CAKI-1 renal; 116% in the assay with A498 renal; 100% in the assay on CCRF-CEM leukemia.

Source of the values: PubChem BioAssay (NCI).
